Data on 27 compounds can be found in PubChem BioAssay (Tox21).

Test [1] can be described thus: qHTS assay to identify small molecule antagonists of the glucocorticoid receptor (GR) signaling pathway - cell viability counter screen (AID 720693). Further: nearly all actives have a fitted effect of over 55% in size.
The nature of test [2]: qHTS assay for identifying genotoxic compounds that show differential cytotoxicity against isogenic chicken DT40 cell lines with known DNA damage response pathways - wild type cell line (AID 743012). Further: nearly all actives have a fitted effect of over 60% in size. Further: potency means the concentration at half of the fitted maximal effect. Put shortly: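 Endpoint: CellTiter-Glo luminescence, 30 min RT. Cells: wild type DT40, 300/well. Exposure: compounds in DMSO, 40 h, 37 C/5% CO2, after ~0.5 h pre-incubation.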

Test [3] can be described thus: qHTS assay for identifying genotoxic compounds that show differential cytotoxicity against isogenic chicken DT40 cell lines with known DNA damage response pathways - Rev3 mutant cell line (AID 743014). Further: nearly all actives have a fitted effect of over 55% in size. Further: potency means the concentration at half of the fitted maximal effect.
The nature of test [4]: qHTS assay for identifying genotoxic compounds that show differential cytotoxicity against isogenic chicken DT40 cell lines with known DNA damage response pathways - Rad54/Ku70 mutant cell line (AID 743015). Further: nearly all actives have a fitted effect of over 60% in size. Further: potency means the concentration at half of the fitted maximal effect.
Test [5] is described as follows: qHTS assay to identify small molecule antagonists of the androgen receptor (AR) signaling pathway - cell viability counter screen (AID 743033; further: nearly all actives have a fitted effect of over 45% in size; further: potency means the concentration at half of the fitted maximal effect).
A short description of test [6]: qHTS assay to identify small molecule antagonists of the androgen receptor (AR) signaling pathway using the MDA cell line - cell viability counter screen (AID 743041; further: nearly all actives have a fitted effect of over 45% in size). Put shortly: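 qHTS viability read-out; MDA-kb2 AR-luc; R1881-stimulated; 16 h exposure at 37C, 0% CO2; CellTiter-Fluor, 30 min; fluorescence intensity.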
Test [7] can be described thus: qHTS assay to identify small molecule antagonists of the thyroid receptor (TR) signaling pathway - cell viability counter screen (AID 743064). Further: nearly all actives have a fitted effect of over 50% in size. Further: potency means the concentration at half of the fitted maximal effect. Put shortly:
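Same-well viability check: GH3.TRE-Luc cells stimulated with 1 nM T3 alongside test compound for 23.5 h, followed by CellTiter-Fluor fluorescence.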

For test [8], the target named is Androgen receptor (Homo sapiens) (UniProt P10275). The experiment in a line: qHTS assay to identify small molecule antagonists of the androgen receptor (AR) signaling pathway (AID 743035; active means well fitted inhibition curve with a large enough effect in the signal ratio in the repeat runs, not every such curve was filed as active; the % refers to the signal ratio). In a few lines:
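R1881 agonist challenge of a HEK293 UAS-beta-lactamase AR reporter line in the presence of compound (16 h, 37C); signal taken as FRET fluorescence after 2 h with LiveBLAzer B/G substrate at room temperature.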

For test [9] the target is unchanged. The experiment in a line: qHTS assay to identify small molecule agonists of the androgen receptor (AR) signaling pathway (AID 743036; active means well fitted activation curve with a large enough effect in the signal ratio in the repeat runs, with a control signal flat, not every such curve was filed as active; the % refers to the signal ratio; further: potency means the concentration at half of the fitted maximal effect). In a few lines:
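Agonist activity was scored by beta-lactamase reporter fluorescence in stably transfected HEK293 cells exposed to compounds for 16 h at 37C and 5% CO2. Substrate loading took 2 h at room temperature.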

Test [10] shares this target. The experiment in a line: qHTS assay to identify small molecule agonists of the androgen receptor (AR) signaling pathway using the MDA cell line (AID 743040; further: nearly all actives have a fitted effect of over 20% in size; further: potency means the concentration at half of the fitted maximal effect). Put shortly:
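Agonist activity is measured as luciferase luminescence in human MDA-kb2 cells whose MMTV reporter responds to both AR and GR. Compounds in DMSO incubate 16 h at 37C, 0% CO2, and ONE-Glo is read after 30 min.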

The structures appear in SMILES notation. Where “and” joins values, the source holds several entries; their conditions need not be identical. Equal values may be shown once. Inconclusive results are not listed. Some compounds were tested as several samples or in several runs, with calls that do not always agree. Calls of active or inactive are those of the source. Unless noted, the call rests on the fitted dose curve; in most records, active means well fitted curve in the direction sought with a large enough effect in the repeat runs; inconclusive means weak or mixed curves; inactive means no such curve, though single readings can be large; an effect the other way counts as inactive or inconclusive.
On the % scale 0 is the no-effect control and ±100 the full control effect.

Chain of Androgen receptor (Homo sapiens) (P10275 whole entry, looked up): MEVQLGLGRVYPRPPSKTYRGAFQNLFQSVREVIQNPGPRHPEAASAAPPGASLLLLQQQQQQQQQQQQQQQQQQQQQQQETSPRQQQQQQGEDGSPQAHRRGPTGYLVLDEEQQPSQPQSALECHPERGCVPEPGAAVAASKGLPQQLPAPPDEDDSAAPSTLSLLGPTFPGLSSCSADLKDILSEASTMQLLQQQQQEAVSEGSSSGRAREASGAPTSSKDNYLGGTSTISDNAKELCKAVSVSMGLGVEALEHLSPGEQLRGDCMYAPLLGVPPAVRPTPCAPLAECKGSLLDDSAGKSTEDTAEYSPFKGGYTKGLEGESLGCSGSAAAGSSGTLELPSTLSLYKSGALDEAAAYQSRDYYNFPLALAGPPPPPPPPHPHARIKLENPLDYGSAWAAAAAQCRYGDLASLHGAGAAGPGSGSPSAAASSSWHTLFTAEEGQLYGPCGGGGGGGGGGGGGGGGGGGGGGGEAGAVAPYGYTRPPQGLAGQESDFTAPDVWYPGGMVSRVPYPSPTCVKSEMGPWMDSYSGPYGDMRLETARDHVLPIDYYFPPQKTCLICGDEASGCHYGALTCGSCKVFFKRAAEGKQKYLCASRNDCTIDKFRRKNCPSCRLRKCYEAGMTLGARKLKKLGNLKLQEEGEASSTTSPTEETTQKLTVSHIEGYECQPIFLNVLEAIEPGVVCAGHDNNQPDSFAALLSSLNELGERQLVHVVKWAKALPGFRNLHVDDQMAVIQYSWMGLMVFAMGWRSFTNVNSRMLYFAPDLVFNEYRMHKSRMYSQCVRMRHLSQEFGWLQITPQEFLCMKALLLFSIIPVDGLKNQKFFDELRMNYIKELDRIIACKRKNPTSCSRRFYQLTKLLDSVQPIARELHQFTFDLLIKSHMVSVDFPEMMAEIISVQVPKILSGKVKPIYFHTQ

With `CCCCC(CC)CO` (stereo unspecified), the outcome in test [1] was inactive. Besides, the Potency result in test [2], in test [3], in test [4], in test [5], in test [6] and in test [7] was “inactive” each time.

As to `CCCCCC1=CCCC1=O`, the call in test [1] was inactive. Moreover, the Potency entry in test [2], in [3], in [4], in test [5] and in test [6] was “inactive” each time.

`COc1ccc(Nc2ccccc2)c(C)c1`: the compound was classed as inactive in [1]. Also, the Potency result in [2], in test [3], in test [4], in test [5], in test [6] and in test [7] was “inactive” each time.

As for `Cc1ccc(S(N)(=O)=O)cc1`, in test [1], the result was inactive. The Potency entry in test [2], in [3], in [4], in [5], in test [6] and in test [7] was “inactive” each time.

Consider `N[C@@H](Cc1cc(I)c(Oc2cc(I)c(O)c(I)c2)c(I)c1)C(=O)O`, for which the outcome in test [1] was inactive. For the same compound, the Potency result in [2], in test [3], in [4], in test [5], in test [6] and in [7] was “inactive” in each case.

In the case of `C#CCN(C)Cc1ccccc1`, in test [1], the outcome was inactive. For the same compound, the Potency entry in test [2], in test [3], in test [4], in test [5], in test [6] and in [7] was “inactive” in each case.

On to `CCc1ccc(CCOc2ccc(CC3SC(=O)NC3=O)cc2)nc1` (stereo unspecified), for which the result in [1] was inactive. Besides, the Potency entry in test [2] is “inactive and 68.6 µM (active)”; in test [3] it was “inactive and 68.6 µM (active)”; in [4] it was 11.9 µM (active) and 61.1 µM (active). The Potency entry in [5], in test [6] and in [7] was “inactive” throughout.

In the case of `O=C(O)[C@H](O)[C@@H](O)[C@H](O)[C@H](O)CO`, the compound was classed as inactive in [1]. Also, the Potency entry in test [2], in [3], in test [4], in test [5], in test [6] and in [7] was “inactive” each time.

Regarding `O=C1CCC(N2C(=O)c3ccccc3C2=O)C(=O)N1` (stereo unspecified), the result in [1] was inactive. The Potency result in [2], in test [3], in test [4], in test [5], in [6] and in [7] was “inactive” each time.

`Cc1ccc(N(C)C)cc1`: the compound was called inactive in [1] and in [8]. Besides, the Potency entry in test [2], in test [3], in test [4], in test [5], in test [9] and in test [10] was “inactive” in each case. Also, the Potency entry in test [6] and in test [7] was “inactive” each time.

Take `CC(O)COCC(C)O` (stereo unspecified): the compound was called inactive in test [1]. For the same compound, the Potency result in [2], in test [3], in test [4], in [5], in test [6] and in test [7] was “inactive” throughout.

Regarding `O=P(OC(CCl)CCl)(OC(CCl)CCl)OC(CCl)CCl`, in test [1], the compound was called inactive. For the same compound, the Potency in test [2] was 43.3 µM (active); in [3], 30.5 µM (active) and 19.3 µM (active); in test [4] it was 54.2 µM (active) and 61.1 µM (active). Also, the Potency result in [5] and in test [6] was “inactive” each time.

Consider `C=C(C)C(=O)OCCOCCOCCOC(=O)C(=C)C`, for which the compound was called inactive in test [1]. Moreover, the Potency result in [2], in [3], in [4], in test [5], in test [6] and in [7] was “inactive” each time.

As for `C/C=C1/CC2C=CC1C2` (stereo unspecified), the compound was called inactive in test [1]. Besides, the Potency entry in test [2], in test [3], in test [4], in test [5], in test [6] and in test [7] was “inactive” in each case.

As for `C[Si](O[Si](C)(C)C)O[Si](C)(C)C`, the compound was called inactive in test [1] and in test [8]. The Potency entry in test [2], in [3], in [4], in test [5], in test [9] and in test [10] was “inactive” in each case. Further, the Potency result in test [6] and in test [7] was “inactive” in each case.

On to `CC(C)CC(=O)CC(C)C`, for which, in test [1], the result was inactive. The Potency result in test [2], in test [3], in [4], in test [5], in [6] and in test [7] was “inactive” each time.

On to `CC[C@H](C)C(=O)O[C@H]1C[C@@H](C)C=C2C=C[C@H](C)[C@H](CC[C@@H]3C[C@@H](O)CC(=O)O3)[C@H]21`, for which the compound was called inactive in [1]. Further, the Potency in test [2] was 53.1 nM (active) and 5.52 µM (active) and 682 nM (active); in test [3], 8.4 nM (active) and 391 nM (active) and 3.8 nM (active); in [4], 53.1 nM (active) and 2.77 µM (active) and 136 nM (active); in test [5], 31.3 µM (active) and inactive; in test [7], 62 µM (active) and 60.8 µM (active). Further, the Potency entry in test [6] is “inactive”.

In the case of `CCCCN(CCCC)CCCC`, in test [1], the result was inactive. Besides, the Potency entry in test [2], in test [3], in [4], in [5], in test [6] and in test [7] was “inactive” each time.

Take `O=C(O)c1ccccc1C(c1ccc(O)cc1)c1ccc(O)cc1`: the result in test [1] and in test [8] was inactive. For the same compound, the Potency result in [2], in test [3], in [4], in [5], in [9] and in test [10] was “inactive” throughout. Besides, the Potency entry in test [6] and in test [7] was “inactive” throughout.

On to `CC1CCC(C(C)C)C(O)C1` (stereo unspecified), for which the result in test [1] and in test [8] was inactive. The Potency result in test [2], in [3], in test [4], in test [5], in test [9] and in test [10] was “inactive” throughout. Besides, the Potency result in test [6] and in [7] was “inactive” throughout.

For `CC(=O)CC(=O)Nc1ccccc1`, the compound was classed as inactive in [1]. Besides, the Potency result in [2], in test [3], in [4], in test [5], in test [6] and in [7] was “inactive” each time.

As for `O=C=NCCCCCCN=C=O`, the compound was classed as inactive in test [1]. Moreover, the Potency entry in test [2], in [3], in test [4], in test [5], in test [6] and in test [7] was “inactive” in each case.

In the case of `CCN(CC)CCCC(C)Nc1ccnc2cc(Cl)ccc12` (stereo unspecified), in [1], the outcome was inactive. Further, the Potency in [2] was 21.1 µM (active); in test [3] it was 13.3 µM (active) and 2.66 µM (active); in [4], 18.8 µM (active). For the same compound, the Potency result in test [5] was “inactive”. For the same compound, the viability change, negative = cytotoxic in [6] was -15.9% [at 8.47 µM] (inactive). In addition, the activity change, negative = cytotoxic in test [7] is -23.7% [at 8.44 µM] (inactive).

As to `COCCCOc1ccnc(CS(=O)c2nc3ccccc3[nH]2)c1C` (stereo unspecified), the compound was called inactive in test [1]. Besides, the Potency in [2] was 23.7 µM (active) and 15.3 µM (active); in [3], 29.8 µM (active) and 24.2 µM (active); in test [4] it was 13.3 µM (active) and 19.3 µM (active). Also, the Potency entry in [5], in [6] and in test [7] was “inactive” each time.

On to `O=C(O)c1cc(C(=O)O)cc(S(=O)(=O)O)c1`, for which the call in test [1] was inactive. Also, the Potency result in test [2], in test [3], in test [4], in test [5], in test [6] and in test [7] was “inactive” in each case.

Regarding `Cc1cccnc1`, in test [1], the outcome was inactive. In addition, the Potency result in test [2], in test [3], in test [4], in test [5], in test [6] and in test [7] was “inactive” each time.

As for `C[C@H]1C[C@@H]2[C@H]([C@@H](O)C[C@@]3(C)[C@H]2CC[C@]3(O)C(=O)CO)[C@@]2(C)C=CC(=O)C=C12`, the call in test [1] was inactive. In addition, the Potency result in [2], in test [3], in test [4], in [5], in test [6] and in test [7] was “inactive” in each case. Besides, the Potency was 32.3 nM (active) and 49 nM (active) in test [9]; 50.7 nM (active) and 38.6 nM (active) in test [10].
